High-throughput results from PubChem.
HepG2 viability: kills HepG2 cells in TGF-b inhibitor counter-screen. Potency, µM (titrated, usually from 46.1 µM), for the others: top-dose activity change, negative = cytotoxicity, usual class: cytotoxic. actives 0.76% (n = 410,000). HepG2 CAGA-GFP viability, ATP luminescence, 18 h. AID 588856; note: potency is the fitted concentration of half-maximal effect
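HepG2 CAGA-GFP cells (1000/well, DMEM with 1% FBS) received compound, then TGF-beta at 500 pg/mL final, and were incubated 18 hours at 37 degrees C. Viability was read by CellTiter-Glo luminescence. Media-only wells were set as complete cell-killing and DMSO as no toxicity.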
TDP1 cell CPT: growth inhibition of DT40 Tdp1-/-;hTDP1 cells with camptothecin (screen for TDP1 inhibitors) | chicken DT40 Tdp1-/-;hTDP1 cells + 20 nM CPT, ATP luminescence, 48 h | AID 686979 | actives 12% (n = 420,000) | Potency, µM (series often up to 46.2 µM), for the others: at the highest dose activity change, negative = growth inhibition, usual class: inhibitors; note: potency is the fitted concentration of half-maximal effect; % is set by controls: 0 for no effect and ±100 for the full control effect; nearly all actives have a fitted effect of over 55% in size
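Chicken DT40 Tdp1-/- cells stably complemented with human TDP1 were seeded at 400 cells/well in medium containing 20 nM camptothecin, exposed to pin-transferred compounds, and grown at 37 °C for at least 48 hr. Viability was read as ATP luminescence.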
TGFb SMAD3 inh: blocks TGF-b signaling; HepG2 CAGA-GFP TGF-b/SMAD3 reporter, GFP fluorescence, 18 h; TGF-beta stimulated, 500 pg/mL final; Potency, µM (titrated, usually from 46.1 µM), for inactives: at the highest dose activity, negative = inhibition, actives largely listed as inhibitors; actives 1.2% (n = 410,000); note: potency is the fitted concentration of half-maximal effect; % is set by controls: 0 for no effect and ±100 for the full control effect; nearly all actives have a fitted effect of over 65% in size
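Using HEPG2 CAGA-GFP reporter cells at 1000 cells/well, we pinned test compounds, stimulated with recombinant TGF-beta (500 pg/mL final) and measured total well GFP after 18 h.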
TDP1 cell noCPT: qHTS for Inhibitors of human tyrosyl-DNA phosphodiesterase 1 (TDP1): qHTS in cells in absence of CPT | DT40 Tdp1-/- hTDP1 cells, no CPT, ATP luminescence, 48 h | Potency, µM (titrated, usually from 46.2 µM), without a hit: at the top dose activity change, negative = growth inhibition, hits mostly inhibitors | actives 15% (n = 420,000) | AID 686978, 2013; note: potency is the fitted concentration of half-maximal effect; % is set by controls: 0 for no effect and ±100 for the full control effect; nearly all actives have a fitted effect of over 55% in size
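Stably hTDP1-transfected Tdp1-null chicken DT40 cells were treated with library compounds minus camptothecin and grown for at least 48 hr at 37 °C, after which cellular ATP was quantified by luminescence.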
TDP1 inh: TDP1 (human) enzyme inhibition. Q9NUW8. recombinant TDP1, AlphaScreen DNA substrate cleavage. Potency, µM (titrated, usually from 130 µM), for the others: at the highest dose activity change, negative = inhibition, usual class: inhibitors. actives 0.28% (n = 350,000). AID 485290; note: potency is the fitted concentration of half-maximal effect; % is set by controls: 0 for no effect and ±100 for the full control effect; nearly all actives have a fitted effect of over 40% in size
Target sequence (Q9NUW8 whole entry, looked up): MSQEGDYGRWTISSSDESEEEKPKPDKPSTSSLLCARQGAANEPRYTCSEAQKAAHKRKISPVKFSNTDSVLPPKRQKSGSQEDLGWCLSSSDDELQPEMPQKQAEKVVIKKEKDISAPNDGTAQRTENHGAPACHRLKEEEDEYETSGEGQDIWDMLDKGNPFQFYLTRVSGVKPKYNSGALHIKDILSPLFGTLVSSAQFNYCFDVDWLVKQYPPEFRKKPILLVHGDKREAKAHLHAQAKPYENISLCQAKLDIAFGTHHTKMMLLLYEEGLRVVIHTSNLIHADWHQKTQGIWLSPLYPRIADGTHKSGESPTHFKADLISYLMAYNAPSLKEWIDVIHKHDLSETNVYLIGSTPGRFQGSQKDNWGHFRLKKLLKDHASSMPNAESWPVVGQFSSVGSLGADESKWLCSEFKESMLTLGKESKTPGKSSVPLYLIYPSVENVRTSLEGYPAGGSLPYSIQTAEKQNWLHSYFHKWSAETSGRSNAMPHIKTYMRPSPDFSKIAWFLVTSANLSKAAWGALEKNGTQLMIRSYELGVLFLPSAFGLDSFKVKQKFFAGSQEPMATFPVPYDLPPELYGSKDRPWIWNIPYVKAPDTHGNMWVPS
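Tdp1 1 nM final; 15 min RT w/ cpd; substrate 15 nM, 5 min; beads 10 ug/ml, 10 min; AlphaScreen read. Neg ctrl: no enzyme.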
IL-1B inflam inh: blocks inflammasome-driven IL-1 beta release; THP-1 LPS/ATP IL-1B secretion, AlphaLISA, 16 h; active compounds read low; activity change, % at 57.5 µM; actives 4.7% (n = 360,000); in the data active = activity change below about -50%; inconclusive = mostly about -30% to -49%; note: % is set by controls: 0 for no effect and ±100 for the full control effect
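THP-1 cells pretreated 1 hr with compounds (up to 57.5 uM final), then stimulated with LPS (250 ng/mL final) plus ATP (1.25 mM final); secreted IL-1B measured by AlphaLISA after 16 hr, decreased signal indicating inhibition.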
The depositor's hits bear a star; ? = inconclusive; . = no result shown; [ ] = another dose, or the depositor's remark. Compounds with a hit are over-represented: about 18% of the library has one in this group of screens. Unless noted, calls come from the whole dose curve; as a rule, active = well fitted curve in the direction sought with a large enough effect; inconclusive = small, poorly fitted or top-dose-only effect, or another doubt; inactive = no such curve, though single readings can be large; an effect the other way counts as inactive or inconclusive.

SMILES | HepG2 viability | TDP1 cell CPT | TGFb SMAD3 inh | TDP1 cell noCPT | TDP1 inh | IL-1B inflam inh
COc1ccc(NC(=O)c2cc(C3CC3)nc3c2cnn3C(C)C)cc1OC | -23% | ? | 3% | ? | 1% | -6
COc1ccc(-c2nc3cc(NC(=O)COc4ccc(F)cc4)ccc3o2)cc1 | -27% | ? | -14% | ? | -1% | .
O=S(=O)(c1ccc(-c2cnc(C3CC3)o2)cc1)N1CCN(c2cccc(Cl)c2)CC1 | -14% | 4.1µM* | ? | 3.3µM* | 1% | .
Cc1ccc(Cn2c(=N)n(CC(=O)c3ccccc3)c3ccccc32)cc1 | -35% | 7.3µM* | ? | 3.7µM* | ? | -82*
COC1Cc2ccccc2N(C(N)=O)c2ccccc21 (configuration not stated) | 19% | 32% | -1% | 1% | . | 0
CN(Cc1nc2ccccc2c(=O)[nH]1)C(=O)c1ccccc1OCc1ccc(Cl)cc1 | -2% | -27% | ? | ? | 0% | -21
COc1cc(OC)c(C(=O)/C=C/c2ccccc2)c(O)c1O | -27% | ? | -3% | ? | . | -100*
COc1ccc(N2CCN(C3CCCN(C(=O)CSC)C3)CC2)cc1 (configuration not stated) | -23% | -18% | 1% | 4% | . | 58
O=C(c1ccncc1)N1CCC2(CC1)CCN(c1ncccn1)CC2 | . | -8% | . | -28% | . | .
C[C@H](NS(=O)(=O)c1ccccc1F)C(=O)OCC(=O)Nc1ccc2c(c1)OCCO2 | 1% | 2% | 6% | 15% | 0% | ?
Cc1cccc(C(=O)NCC(=O)NCC2COc3ccccc3O2)c1 (configuration not stated) | -12% | 20% | 1% | -2% | 1% | 13
O=C1C=CN2CCOCC2C1 (configuration not stated) | 1% | 5% | -8% | -3% | 1% | 18
O=C(NCC1CCC2(CCN(Cc3cnn(-c4ccc(F)cc4)c3)CC2)O1)c1ccccc1 (configuration not stated) | . | -9% | . | -27% | . | .
O=C(N/N=C\c1ccc(CNS(=O)(=O)c2ccc(Cl)cc2)o1)C(=O)Nc1ccc(Oc2ccccc2)cc1 | -42% | 2.9µM* | ? | 6.5µM* | 6% | 4
CCCNC(=O)/C(C#N)=C1\N=C(NC(=O)c2ccco2)c2ccccc21 | 5% | 16µM* | 8% | ? | 2% | -6
OC(COC(c1ccccc1)c1ccccc1)CN1CCN(c2ccccn2)CC1 (configuration not stated) | -16% | -21% | -21% | ? | 2% | ?
COc1ccc(S(=O)(=O)N2CCCCC2c2cc(C(=O)NCc3cccnc3)no2)cc1 (configuration not stated) | 0% | 29µM* | 14% | ? | . | 8
COc1ccccc1-c1c(C)nn2c(-c3ccccc3)cc(C)nc12 | -21% | 15µM* | -21% | 21µM* | . | -70*
COc1ccccc1NC(=O)Cn1c(=O)oc2cc(S(=O)(=O)NCc3ccccc3)ccc21 | 3% | ? | 9% | ? | 1% | .
CCOc1ccc(C(=O)NC(=S)Nc2ccccc2N2CCOCC2)cc1Br | 10% | ? | -15% | 16µM* | -3% | -14
COc1ccccc1CNC(=O)COCc1cc(-c2ccc3c(c2)OCO3)on1 | -4% | ? | -39% | ? | 5% | .
COc1ccc2sc(N(CCCN(C)C)C(=O)c3ccc(C(=O)c4ccccc4)cc3)nc2c1 | -47% | 16µM* | ? | ? | 2% | -88*
CC(C)CN(C(=O)COC(=O)c1cc2c(s1)CCC2)C1CCS(=O)(=O)C1 (configuration not stated) | 8% | 5% | -2% | -9% | 13µM* | -2
O=C(N/N=C(\Cc1ncc[nH]1)c1ccccc1)c1cccnc1 | -3% | 4.6µM* | -2% | 4.6µM* | 8% | 101
CCOC(=O)c1cc(C)n(CC2CCC(C(=O)Nc3ccccc3OC)CC2)c1C (configuration not stated) | -22% | 18µM* | 11µM* | ? | 8% | .
SMILES | HepG2 viability | TDP1 cell CPT | TGFb SMAD3 inh | TDP1 cell noCPT | TDP1 inh | IL-1B inflam inh
CCOC(=O)/C(C#N)=C/c1cc2ccccc2nc1N1CCOCC1 | 9% | 20% | 18% | -9% | -3% | 25
O=C(Nc1ccccc1F)c1ccc2c(c1)CCN2S(=O)(=O)c1ccccc1 | -4% | ? | 1% | -28% | 1% | -69*
COC(=O)n1c(=S)oc2cc(Cl)ccc21 | . | . | . | . | 3% | .
CN(C)S(=O)(=O)c1ccc(NC(=S)NC(=O)C2CCC2)cc1 | -6% | 2% | 0% | -4% | 1% | 3
CCc1ccc(CN(C)C(=O)c2cc(COc3cncc(Cl)c3)on2)cc1 | -13% | ? | -9% | ? | . | -22
O=C(CSc1ncnc2c1nnn2Cc1ccc(F)cc1)NCC1CCCO1 (configuration not stated) | -9% | ? | -30% | ? | 3% | -1
Fc1ccc(-c2nnc3sc(C4COc5ccccc5O4)nn23)cc1 (configuration not stated) | -23% | ? | 2% | ? | 4% | -17
COc1ccc(OC)c(C2=Nn3c(nnc3-c3cccc(OC)c3OC)SC2)c1 | . | . | . | . | 10% | .
Cc1sc2nc(CN(C(=O)NC3CCCCC3)C3CCCC3)[nH]c(=O)c2c1C | 0% | ? | 8% | 16µM* | -4% | -1
COC(=O)c1c(C)oc2ccc(NS(=O)(=O)c3cc(OC)ccc3OC)cc12 | -22% | 10µM* | -23% | 10µM* | 7% | 8
Cc1ccc(NC2=C(Cl)C(=O)OC2OC(=O)c2ccccc2)c(C)c1 (configuration not stated) | 4% | ? | 0% | ? | 3% | ?
COc1cc(-c2c(OC)cccc2OC)cc2c1OCCN(C(=O)CCn1nc(C)cc1C)C2 | . | -5%[9.04 µM] | . | -17% | . | .
CC(C)CN(C(=O)CCCSc1nc2ccccc2[nH]1)c1c(N)n(Cc2ccccc2)c(=O)[nH]c1=O | -1% | 6% | 21% | -2% | 0% | -102*
Nc1nnc(SC2CC(=O)N(c3ccccc3)C2=O)s1 (configuration not stated) | -11% | 7.3µM* | 2% | 3.3µM* | 5% | -89*
Nc1ncnc2c1[nH]c(=S)n2C1OC(CO)C(O)C1O (configuration not stated) | 5% | 2% | 2% | 2% | 1% | .
